# Measurements published in PubChem BioAssay (EPA / NIEHS).
# Calls of active or inactive are those of the source. Rule for the calls: active = hit-call score of the fitted dose curve at least 0.9, where 1 is the maximum; inactive = score below 0.9.
# Experiment: Tanguay_ZF_120hpf_MORT: Oregon State University Tanguay Lab 120 Hour Post-fertilization zebrafish Assay for Mortality (AID 2284399)
# Experimental: Tanguay_ZF_120hpf is a whole embryo, multiplexed endpoint assay using zebrafish larvae exposed for 120 hours post fertilization on a 96-well plate.Tanguay_ZF_120hpf_MORT is one of one assay component(s) measured or calculated from the Tanguay_ZF_120hpf assay. It is designed to make measurements of zebrafish development as detected with brightfield microscopy of developing zebrafish embryos.Data from the assay component Tanguay_ZF_120hpf_MORT was analyzed into 1 assay endpoints. This assay endpoint, Tanguay_ZF_120hpf_MORT, was analyzed in the positive analysis fitting direction relative to DMSO as the negative control and baseline of activity. Using a type of viability reporter, gain-of-signal activity can be used to understand changes in developmentals as they relate to the whole embryo. To generalize the intended target to other relatable targets, this assay endpoint is annotated to the zebrafish development intended target family, where the subfamily is embryonic mortality.
# Zebrafish husbandry: Tropical 5D wild-type adult zebrafish were housed in at an approximate density of 1000 per 100 gallon tank at the Sinnhuber Aquatic Research Laboratory, Oregon State University, Corvallis, OR. Each tank was kept at standard laboratory conditions of 28C on a 14-h light/10-h dark photoperiod in fish water consisting of reverse osmosis water supplemented with a commercially available salt (Instant Ocean). Spawning funnels were placed into the tanks the night prior, and embryos were collected and staged. To increase bioavailability, the chorion was enzymatically removed using pronase (63.6mg/ml, >/= 3.5U/mg, Sigma-Aldrich: P5147) at 4 hours post fertilization (hpf) using a custom automated dechorionator.Chemical exposures: Six hpf dechorionated embryos were placed 1 embryo per well in a 96-well plate prefilled with 90 ul of EM using automated embryo placement systems (AEPS). Ten microliters of each row of dilution plate 2 was added to 2 exposure plates. The final DMSO concentration used was 0.64% (vol/vol). Thirty-two embryos were also exposed to 5uM trimethyltin chloride (positive control). Plates were sealed to prevent evaporation and foil covered to reduce light exposure and kept in a 28C incubator. Embryos were statically exposed until 120 hpf. At 24 hpf, embryos were assessed for photomotor response using a custom photomotor response analysis tool (PRAT) and for developmental toxicity endpoints (MO24: mortality at 24 hpf, DP: developmental progression, SM: spontaneous movement, and NC: notochord distortion). At 120 hpf, locomotor activity was measured using Viewpoint Zebralab and assessed for 13 endpoints. Zebrafish acquisition and analysis program (ZAAP), a custom program designed to inventory, acquire, and manage zebrafish data, was used to collect developmental endpoints as either present or absent (i.e., binary responses were recorded). If mortality occurred for an embryo (at either 24 or 120 hpf), the non-mortality endpoints were not measured.
Compound,outcome,AC50
NC(=O)C(F)(F)C(F)(F)C(F)(F)F,inactive,–
CCN(CCO)S(=O)(=O)C(F)(F)C(F)(F)C(F)(F)C(F)(F)C(F)(F)C(F)(F)C(F)(F)C(F)(F)F,inactive,–
OCC(F)(F)C(F)(F)C(F)(F)C(F)(F)C(F)(F)C(F)(F)C(F)(F)C(F)(F)CO,–,19.6 µM (active)
C[Si](Cl)(Cl)CCC(F)(F)C(F)(F)C(F)(F)C(F)(F)C(F)(F)C(F)(F)F,inactive,–
O=C(O)C(F)(F)C(F)(F)C(F)(F)OC(F)(F)F,inactive,–
OCC(O)CC(F)(F)C(F)(F)C(F)(F)C(F)(F)F (configuration not stated),inactive,–
CNS(=O)(=O)C(F)(F)C(F)(F)C(F)(F)C(F)(F)C(F)(F)C(F)(F)C(F)(F)C(F)(F)F,–,56.9 µM (active)
CN(C(=O)C(F)(F)C(F)(F)C(F)(F)F)[Si](C)(C)C,inactive,–
NC(O)(C(F)(F)F)C(F)(F)F,inactive,–
OCC(O)CC(F)(F)C(F)(F)C(F)(F)C(F)(F)C(F)(F)C(F)(F)C(F)(F)C(F)(F)F (configuration not stated),inactive,–
CO[Si](C)(CCC(F)(F)C(F)(F)C(F)(F)C(F)(F)C(F)(F)C(F)(F)F)OC,inactive,–
O=S(=O)(O)CCC(F)(F)C(F)(F)C(F)(F)C(F)(F)C(F)(F)C(F)(F)C(F)(F)C(F)(F)F,–,64.2 µM (active)
FC(F)(F)C(F)(F)C(F)(F)CC1CO1 (configuration not stated),inactive,–
O=C(O)C(F)(F)C(F)(F)C(F)(F)OC(F)(C(F)(F)F)C(F)(F)F,inactive,–
OCCCCC(F)(F)C(F)(F)C(F)(F)C(F)(F)F,inactive,–
FC(F)(F)C(F)(F)C(F)(F)C(F)(F)C(F)(F)C(F)(F)C(F)(F)CCI,inactive,–
O=C(O)CCC(F)(F)C(F)(F)C(F)(F)C(F)(F)C(F)(F)C(F)(F)C(F)(F)F,inactive,–
OCCCC(F)(F)C(F)(F)C(F)(F)C(F)(F)C(F)(F)C(F)(F)C(F)(F)C(F)(F)F,inactive,–
CCOC(=O)CC(=O)C(F)(F)C(F)(F)F,inactive,–

Compound,outcome,AC50
O=S(=O)(OCC(F)(F)F)C(F)(F)C(F)(F)C(F)(F)C(F)(F)F,inactive,–
O=C(O)C(F)(F)C(F)(F)C(F)(F)C(=O)O,inactive,–
C=CC(=O)OCC(F)(F)C(F)(F)C(F)(F)COC(=O)C=C,–,16.3 µM (active)
C=CC(=O)OCC(F)(F)C(F)(F)C(F)(F)C(F)(F)C(F)(F)C(F)(F)C(F)(F)C(F)F,inactive,–
OC(O)C(F)(F)C(F)(F)F,inactive,–
O=S(=O)(O)CCC(F)(F)C(F)(F)C(F)(F)C(F)(F)F,inactive,–
NC(=O)C(F)(F)C(F)(F)C(F)(F)C(F)(F)C(N)=O,inactive,–
NC(=O)C(F)(F)C(F)(F)C(F)(F)C(F)F,inactive,–
FC(F)(F)C(F)(F)C(F)(F)C(F)(F)C(F)(F)C(F)(F)CC[Si](Cl)(Cl)Cl,inactive,–
NS(=O)(=O)C(F)(F)C(F)(F)C(F)(F)C(F)(F)C(F)(F)C(F)(F)F,–,11.1 µM (active)
O=S(=O)(Cl)C(F)(F)C(F)(F)C(F)(F)C(F)(F)C(F)(F)C(F)(F)C(F)(F)C(F)(F)F,inactive,–
COC(F)(C(F)F)C(F)(F)F (configuration not stated),inactive,–
C=CC(=O)OCCC(F)(F)C(F)(F)C(F)(F)C(F)(F)F,inactive,–
NC(=O)C(F)(F)C(F)(F)C(F)(F)C(F)(F)C(F)(F)C(F)(F)C(F)(F)F,–,41.3 µM (active)
OCC(F)(F)C(F)(F)C(F)(F)CO,inactive,–
O=C(O)CCC(F)(F)C(F)(F)C(F)(F)F,inactive,–
OCC(F)(F)C(F)(F)C(F)(F)C(F)(F)C(F)(F)C(F)(F)CO,inactive,–
O=C(F)C1(F)C(F)(F)C(F)(F)C(F)(F)C(F)(F)C1(F)F,inactive,–
